In the supplement of paper PMC3414501:
Counter-ions that a name gives are not always drawn.

Experiments:
[1] = test system: S. cerevisiae SK1 pCDA2-eGFP (USY613), sporulating; assay: CDA2-GFP sporulation assay sensitivity score (z-score vs DMSO controls); higher = stronger inhibition of sporulation, active = hit call of the paper;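 note: active if sensitivity score above 5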
[2] = test system: S. cerevisiae NKY1551 his4x/his4B, sporulating; assay: HIS4 meiotic recombination assay sensitivity score (z-score vs DMSO controls); higher = stronger inhibition of sporulation/recombination, active = hit call of the paper;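 note: active if sensitivity score above 5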
[3] = test system: S. cerevisiae AD1-9 (efflux-pump deficient), vegetative growth in YPD; assay: growth sensitivity score (doubling time z-score vs DMSO controls); higher = slower growth, strongly negative scores also mark growth inhibition (complete suppression), active = hit call of the paper
How it was run: (§1)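 Optical density of Saccharomyces cerevisiae cultures in microtiter plates was followed every 15 min for 24 hours after seeding at an OD600 of 0.065. Eight solvent-only wells were run per experiment. Growth sensitivity scores were found by subtracting the solvent-only mean from the compound mean and dividing by the solvent-only standard deviation.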

[4] = test system: S. cerevisiae BY4741 (wild-type), vegetative growth in YPD; assay: as above
How it was run: as §1

Compound	CDA2-GFP sporulation assay sensitivity score [1]	HIS4 meiotic recombination assay sensitivity score [2]	growth sensitivity score [3]	growth sensitivity score [4]
CN(C)CCC(c1ccc(Cl)cc1)c1ccccn1 (centres undefined) [Chlorpheniramine] (stock concentration (mM, diluted 1:100): 10)	-1.3 (inactive)	5.73 (active)	-0.6 (inactive)	-0.56 (inactive)
COc1cc(CNC(=O)CCCC/C=C/C(C)C)ccc1O [Capsaicin] (stock concentration (mM, diluted 1:100): 10)	-1.12 (inactive)	2.12 (inactive)	25.8 (active)	3.2 (active)
CN1CCC(=C2c3ccccc3CCc3sccc32)CC1 [Pizotyline] (stock concentration (mM, diluted 1:100): 10)	-0.44 (inactive)		161 (active)	5.7 (active)
O=c1ncc(F)c[nH]1 [5-Fluoro-2-Pyrimidone] (stock concentration (mM, diluted 1:100): 10)	0.54 (inactive)		-0.92 (inactive)	-2.08
Clc1ccccc1CN1CCc2sccc2C1 [Ticlopidine hydrochloride] (stock concentration (mM, diluted 1:100): 8.7)	2.24 (inactive)		1.32 (inactive)	0.36 (inactive)
COC(=O)C1=C(C)NC(C)=C(C(=O)OC(C)C)C1c1cccc2nonc12 (centres undefined) [Isradipine] (stock concentration (mM, diluted 1:100): 9.9)	1.45 (inactive)		137 (active)	0.93 (inactive)
CC1=Nc2ccc(Cl)cc2S(=O)(=O)N1 [Diazoxide] (stock concentration (mM, diluted 1:100): 10)	3.2 (inactive)		0.08 (inactive)	-0.72 (inactive)
CN(C)CC[C@@H](c1ccc(Br)cc1)c1ccccn1 [Dexbrompheniramine maleate] (stock concentration (mM, diluted 1:100): 7.3)	-1.63 (inactive)		-0.16 (inactive)	-1.48 (inactive)
CCCCCCNC(=O)n1cc(F)c(=O)[nH]c1=O [Carmofur] (stock concentration (mM, diluted 1:100): 10.3)	0.49 (inactive)		22.8 (active)	37.2 (active)
COc1cc2nc(N(C)CCCNC(=O)C3CCCO3)nc(N)c2cc1OC (centres undefined) [Alfuzosin] (stock concentration (mM, diluted 1:100): 10)	0.06 (inactive)		-1.12 (inactive)	-0.26 (inactive)
CCCCN1CCCC1CNC(=O)c1cc(C#N)c2ccccc2c1OC (centres undefined) [Nafadotride] (stock concentration (mM, diluted 1:100): 10)	3.66 (inactive)		-2.8	-0.11 (inactive)
CNCC[C@H](Oc1cccc2ccccc12)c1cccs1 [Duloxetine] (stock concentration (mM, diluted 1:100): 10)	1.64 (inactive)		99.6 (active)	11 (active)
Clc1ccc2c(c1)CCc1cccnc1C2=C1CCNCC1 [Desloratadine] (stock concentration (mM, diluted 1:100): 10)	8.67 (inactive)		60.1 (active)	-0.47 (inactive)
Cc1ncc([N+](=O)[O-])n1CC(C)O (centres undefined) [Secnidazole] (stock concentration (mM, diluted 1:100): 10)	0.94 (inactive)		-0.44 (inactive)	-0.7 (inactive)
CCN(CC)C(=O)C1(c2ccccc2)CC1CN (centres undefined) [Milnacipran] (stock concentration (mM, diluted 1:100): 10)	2.47 (inactive)		-0.1 (inactive)	-0.02 (inactive)
OCc1cccnc1 [3-Pyridinemethanol] (stock concentration (mM, diluted 1:100): 10)	2.69 (inactive)		0.78 (inactive)	-1.12 (inactive)
O=C(O)Cc1ccccc1Nc1c(Cl)cccc1Cl [Diclofenac] (stock concentration (mM, diluted 1:100): 10)	0.82 (inactive)		4.97 (active)	1.48 (inactive)
O=C1N(c2ccccc2)c2ccccc2C1(Cc1ccncc1)Cc1ccncc1 (stock concentration (mM, diluted 1:100): 10)	0.26 (inactive)		8.78 (active)	1.8 (inactive)
CCCCCCCCCCC[C@@H](C[C@@H]1OC(=O)[C@H]1CCCCCC)OC(=O)[C@H](CC(C)C)NC=O [Orlistat] (stock concentration (mM, diluted 1:100): 10)	-2.33 (inactive)		-0.73 (inactive)	0.78 (inactive)
